31 compounds from ChEMBL document CHEMBL3988442, “University of Dundee, Small-Polar-MMV Screening Library” (2021) can be followed below.

Among all 65,000 compounds or so, about 65 (0.1%) showed an effect of 50% or more. The entries come from a sample that favours strong results as a whole.

Chain of Tryptophan--tRNA ligase (Mycobacterium tuberculosis (strain ATCC 25618 / H37Rv)) (P9WFT3 whole entry): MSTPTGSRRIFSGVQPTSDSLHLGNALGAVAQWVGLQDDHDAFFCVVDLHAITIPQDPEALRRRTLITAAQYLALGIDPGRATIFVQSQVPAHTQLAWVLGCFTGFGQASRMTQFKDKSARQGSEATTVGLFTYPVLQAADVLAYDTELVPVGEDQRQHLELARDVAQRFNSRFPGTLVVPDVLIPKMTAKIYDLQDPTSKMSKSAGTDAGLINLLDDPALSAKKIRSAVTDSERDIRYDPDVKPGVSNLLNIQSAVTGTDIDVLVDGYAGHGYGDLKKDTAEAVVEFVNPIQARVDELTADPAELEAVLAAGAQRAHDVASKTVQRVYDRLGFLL

The assay concerns the target Tryptophan--tRNA ligase (Mycobacterium tuberculosis (strain ATCC 25618 / H37Rv)) (UniProt P9WFT3). In words: Biochemical assay for Mt-TrpRS. In kind it is functional. On the set-up: scale not given: direction of the effect not stated beside the values. The following applies: 10 µM.
Take `CN(C)c1ncccc1CNC(=O)N1CCCC1CN1CCCC1` (stereo unspecified): the Percent Effect worked out at 67.8%.

Take `CCc1cnc(N2C[C@H]3C[C@H](C(=O)NC4CCC4)[C@@H](C2)O3)nc1`: the Percent Effect is -1.02%.

Regarding `CSc1ccc(C(=O)N2CCOCC2c2c(C)nn(C)c2C)o1` (stereo unspecified), the Percent Effect is -3.05%.

With `O=C([C@H]1CN(Cc2nccs2)C[C@H]2OCC[C@@H]12)N1CCCC1`, the Percent Effect was 4.93%.

With `CC(C)(C)c1nc(CN2CCCC(Cn3cncn3)C2)cs1` (stereo unspecified), the Percent Effect was 3.52%.

As to `N#Cc1cn[nH]c1NCc1cc(Br)ccc1O`, the Percent Effect amounted to 288%.

Regarding `Cc1cccc(NCc2nc(C)ccc2O)c1`, the Percent Effect is 52.2%.

In the case of `COc1c(CNC2CCN(c3ccccn3)CC2)c(C(C)C)nn1C`, the Percent Effect turned out to be 1.1%.

For `Fc1ccc(-c2nc(CN3CCCCC3Cn3cncn3)co2)cc1` (stereo unspecified), the Percent Effect was -4.8%.

Take `O=C(COc1cccc(Cl)c1)N1CCOCC1c1ncon1` (stereo unspecified): the Percent Effect came out at 60.2%.

As for `COc1ccccc1C1(C(=O)NCCN2CCCCC2)CCOCC1`, the Percent Effect worked out at 73.8%.

For `CCn1c(C(=O)N2CCN(C(=O)NC(C)C)CC2)cc2ccccc21`, the Percent Effect was 0.24%.

In the case of `CC(c1ccc2c(c1)OCO2)N1Cc2nc(N(C)C)ncc2C1=O` (stereo unspecified), the Percent Effect was determined as 4.59%.

On to `COCCNC(=O)[C@H]1C[C@@H]2CCN(c3ccccc3)C[C@H]2O1`, for which the Percent Effect was 6.99%.

For the compound `Cc1ncsc1C(=O)NC1CCN(CCCC#N)CC1`, the Percent Effect was -4.15%.

For the compound `Cc1ccn(-c2ccc(N3CCCN(Cc4ccccc4)CC3)nn2)n1`, the Percent Effect was 119%.

On to `Cc1c(Cl)c(C(=O)NC(C)CN2CCOCC2)nn1C` (stereo unspecified), for which the Percent Effect is -1.4%.

For `C=C(C)CN(CC)C(=O)c1cc(F)ccc1N1CCN(C)CC1`, the Percent Effect came to 1.96%.

Take `Cc1ccc(-c2nnc(CN3CCCCC3Cn3cncn3)o2)cc1` (stereo unspecified): the Percent Effect stood at 3.48%.

Turning to `COc1ccc(C(=O)N2CCO[C@H]3[C@@H](OCC4CC4)CC[C@@H]32)cc1F`, the Percent Effect worked out at -0.755%.

As to `c1cnnc(NCC2CN(CCn3cccn3)CCO2)c1` (stereo unspecified), the Percent Effect is -1.42%.

Turning to `CC(c1ccncc1)N1Cc2nc(N(C)C)ncc2C1=O` (stereo unspecified), the Percent Effect is 0.86%.

`O=C(O)CCCC(=O)N1CCC(c2noc3cc(F)ccc23)CC1`: the Percent Effect is 1.46%.

Consider `O=C(NCC1=CCCCC1)C(c1cccnc1)N1CCOCC1` (stereo unspecified), for which the Percent Effect came out at -0.187%.

Regarding `COCC(=O)N1C[C@@H](c2cccc(F)c2)[C@H]2[C@H]1CCCCCN2C(C)=O`, the Percent Effect is 9.95%.

As to `CCc1nnc(CN2CCCCC2Cn2cncn2)o1` (stereo unspecified), the Percent Effect came to 75.1%.

As for `CC(C(=O)NCc1ccc(N2CCCCCC2)nc1)S(C)(=O)=O` (stereo unspecified), the Percent Effect was -1.98%.

With `CCc1cnc(N2C[C@H]3C[C@H](C(=O)NCC(C)C)[C@@H](C2)O3)nc1`, the Percent Effect amounted to 1.95%.

For the compound `c1cnc(N2CCO[C@H]3CN(Cc4ccsc4)C[C@H]32)nc1`, the Percent Effect came out at -4.69%.

Turning to `CCn1cnnc1CNC(=O)NC(c1ccccc1)C1CCCC1` (stereo unspecified), the Percent Effect is 0.594%.

On to `Fc1cccc(-c2nc(CN3CCCC3Cn3cncn3)co2)c1` (stereo unspecified), for which the Percent Effect is 10.9%.
